Among the data in ChEMBL document CHEMBL3988442, “University of Dundee, Small-Polar-MMV Screening Library” (2021) are Percent Effect values, retold here.

For some assays here: Measured potencies and affinities stand elsewhere.

Parameters in all cases: scale not given: direction of the effect not stated beside the values
Assay [1] deals with Protein translocase subunit SecA (Escherichia coli (strain K12)) (UniProt P10408). Kind of assay: Assay to Identify E. coli SecA ATPase Inhibitors. It counts as functional. To be noted: 30 µM.
Chain of Protein translocase subunit SecA (Escherichia coli (strain K12)) (P10408 whole entry): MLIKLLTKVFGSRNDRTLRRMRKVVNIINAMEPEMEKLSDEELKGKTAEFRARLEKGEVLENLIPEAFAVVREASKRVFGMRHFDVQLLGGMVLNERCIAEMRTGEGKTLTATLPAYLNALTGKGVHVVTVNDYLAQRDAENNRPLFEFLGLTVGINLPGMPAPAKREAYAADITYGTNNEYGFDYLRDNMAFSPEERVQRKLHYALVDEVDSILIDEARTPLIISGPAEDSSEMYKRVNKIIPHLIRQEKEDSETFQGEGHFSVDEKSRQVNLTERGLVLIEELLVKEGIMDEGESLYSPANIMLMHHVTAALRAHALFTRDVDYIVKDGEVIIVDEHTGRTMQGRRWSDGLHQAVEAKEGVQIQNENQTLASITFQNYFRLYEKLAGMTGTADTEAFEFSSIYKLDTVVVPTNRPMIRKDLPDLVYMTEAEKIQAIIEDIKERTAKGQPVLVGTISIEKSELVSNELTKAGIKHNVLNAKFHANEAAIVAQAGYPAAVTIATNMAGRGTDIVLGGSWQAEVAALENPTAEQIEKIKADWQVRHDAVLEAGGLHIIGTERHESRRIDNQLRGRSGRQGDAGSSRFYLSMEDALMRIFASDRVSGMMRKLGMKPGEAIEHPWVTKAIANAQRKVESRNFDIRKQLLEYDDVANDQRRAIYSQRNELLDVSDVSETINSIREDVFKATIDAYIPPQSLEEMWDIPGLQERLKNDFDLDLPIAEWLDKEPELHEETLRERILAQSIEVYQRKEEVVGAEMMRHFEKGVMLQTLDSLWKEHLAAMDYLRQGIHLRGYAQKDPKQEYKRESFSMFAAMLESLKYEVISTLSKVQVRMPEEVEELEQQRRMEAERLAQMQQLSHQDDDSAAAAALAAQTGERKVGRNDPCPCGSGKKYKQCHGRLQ
In assay [2] the target is T1, Ubiquitin-activating enzyme e1, putative (Leishmania donovani (strain BPK282A1)) (UniProt E9BSI1).
T1 sequence (whole entry): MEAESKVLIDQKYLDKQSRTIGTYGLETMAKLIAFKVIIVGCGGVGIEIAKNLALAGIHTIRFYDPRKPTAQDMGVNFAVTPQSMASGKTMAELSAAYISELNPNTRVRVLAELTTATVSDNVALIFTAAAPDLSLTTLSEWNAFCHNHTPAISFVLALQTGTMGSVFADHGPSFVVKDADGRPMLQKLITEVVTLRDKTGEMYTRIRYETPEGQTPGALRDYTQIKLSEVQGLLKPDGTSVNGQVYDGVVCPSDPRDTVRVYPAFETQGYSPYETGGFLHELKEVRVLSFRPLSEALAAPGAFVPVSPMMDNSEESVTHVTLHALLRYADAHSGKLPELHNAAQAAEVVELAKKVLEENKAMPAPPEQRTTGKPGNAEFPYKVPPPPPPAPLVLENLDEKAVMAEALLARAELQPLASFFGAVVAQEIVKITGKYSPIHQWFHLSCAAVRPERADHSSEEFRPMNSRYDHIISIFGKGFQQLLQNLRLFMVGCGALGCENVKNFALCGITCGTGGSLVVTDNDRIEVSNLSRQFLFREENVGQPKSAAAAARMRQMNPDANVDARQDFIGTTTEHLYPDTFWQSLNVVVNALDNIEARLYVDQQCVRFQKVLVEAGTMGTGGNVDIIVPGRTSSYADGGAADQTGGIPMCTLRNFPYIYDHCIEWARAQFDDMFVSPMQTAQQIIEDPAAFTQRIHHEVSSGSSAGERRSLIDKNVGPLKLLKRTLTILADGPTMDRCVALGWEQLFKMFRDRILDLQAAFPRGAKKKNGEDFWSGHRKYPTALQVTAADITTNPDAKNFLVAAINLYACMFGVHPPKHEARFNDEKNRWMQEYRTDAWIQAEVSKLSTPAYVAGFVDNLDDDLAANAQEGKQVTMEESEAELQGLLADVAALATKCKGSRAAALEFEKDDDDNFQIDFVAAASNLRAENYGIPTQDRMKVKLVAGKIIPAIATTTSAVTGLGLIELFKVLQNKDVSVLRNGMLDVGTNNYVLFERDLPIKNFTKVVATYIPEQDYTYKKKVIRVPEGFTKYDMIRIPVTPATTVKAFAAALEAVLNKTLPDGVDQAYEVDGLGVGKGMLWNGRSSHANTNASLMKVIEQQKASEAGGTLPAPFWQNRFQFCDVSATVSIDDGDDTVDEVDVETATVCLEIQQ
Put plainly: Leishmania donovani Ubiquitin Activating Enzyme (LdE1). To be noted: 30 µM. It counts as functional.

Assay [3] concerns the target T2, Aspartate--tRNA(Asp/Asn) ligase (Mycobacterium tuberculosis (strain ATCC 25618 / H37Rv)) (UniProt P9WFW3). Further: in the data most compounds retested in dose-response had high values.
T2 sequence (whole entry): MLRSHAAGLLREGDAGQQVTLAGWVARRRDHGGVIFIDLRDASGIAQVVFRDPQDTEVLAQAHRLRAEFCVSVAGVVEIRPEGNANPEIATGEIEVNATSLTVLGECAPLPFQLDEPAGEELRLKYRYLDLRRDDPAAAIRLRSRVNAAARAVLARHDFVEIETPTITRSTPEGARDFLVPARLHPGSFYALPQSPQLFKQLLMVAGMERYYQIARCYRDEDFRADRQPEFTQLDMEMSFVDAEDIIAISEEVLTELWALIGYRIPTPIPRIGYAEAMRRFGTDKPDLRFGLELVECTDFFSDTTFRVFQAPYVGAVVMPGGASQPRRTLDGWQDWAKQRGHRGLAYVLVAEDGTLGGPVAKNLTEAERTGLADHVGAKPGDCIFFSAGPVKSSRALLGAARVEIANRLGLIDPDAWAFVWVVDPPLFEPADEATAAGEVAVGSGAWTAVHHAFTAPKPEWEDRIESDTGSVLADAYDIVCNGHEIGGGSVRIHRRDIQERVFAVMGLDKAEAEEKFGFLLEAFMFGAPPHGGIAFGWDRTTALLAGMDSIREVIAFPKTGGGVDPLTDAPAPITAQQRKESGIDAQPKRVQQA
Kind of assay: Assay for Asp RNA synthetase-1 from Mycobacterium tuberculosis. It counts as functional. To be noted: 30 µM.

Assay [4] concerns the target AMP-activated protein kinase, AMPK (Homo sapiens) (UniProt P54646+O43741+P54619+Q9UGJ0+Q9Y478+Q13131+Q9UGI9). Put plainly: AMP-dependent Kinase enzyme assay. An in vitro enzyme assay that detects ADP turnover that is directly proportional to AMPK activity. This uses naive AMPK that is activated during the assay with MK-8722. It counts as functional. To be noted: 30 µM.

In assay [5] the target is Sialic acid-binding Ig-like lectin 9 (Homo sapiens) (UniProt Q9Y336). Put plainly: Hs-Siglec9 ALPHAscreen SOP 20170721. To be noted: 10 µM.
Chain of Sialic acid-binding Ig-like lectin 9 (Homo sapiens) (Q9Y336 whole entry): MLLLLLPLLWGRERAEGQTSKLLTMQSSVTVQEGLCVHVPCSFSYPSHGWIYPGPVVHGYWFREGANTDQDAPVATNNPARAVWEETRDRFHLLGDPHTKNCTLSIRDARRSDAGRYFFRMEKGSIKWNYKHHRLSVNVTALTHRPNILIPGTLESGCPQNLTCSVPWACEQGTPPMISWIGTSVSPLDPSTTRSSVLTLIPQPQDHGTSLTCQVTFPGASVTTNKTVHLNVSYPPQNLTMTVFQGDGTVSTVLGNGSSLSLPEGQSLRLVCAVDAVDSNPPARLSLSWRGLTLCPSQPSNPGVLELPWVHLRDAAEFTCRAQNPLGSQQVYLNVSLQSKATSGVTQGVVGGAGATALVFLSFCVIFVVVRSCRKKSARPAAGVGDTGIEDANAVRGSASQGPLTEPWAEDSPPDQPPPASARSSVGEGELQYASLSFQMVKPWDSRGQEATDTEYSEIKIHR
The subject of assay [6] is Trypanosoma cruzi. Put plainly: Trypanosoma cruzi phosphomannomutase and mannose-1-phosphate guanylyltransferase assay. To be noted: 10 µM. It counts as functional.
For assay [7], the target named is T3, Arginase-2, mitochondrial (Homo sapiens) (UniProt P78540).
T3 sequence (whole entry): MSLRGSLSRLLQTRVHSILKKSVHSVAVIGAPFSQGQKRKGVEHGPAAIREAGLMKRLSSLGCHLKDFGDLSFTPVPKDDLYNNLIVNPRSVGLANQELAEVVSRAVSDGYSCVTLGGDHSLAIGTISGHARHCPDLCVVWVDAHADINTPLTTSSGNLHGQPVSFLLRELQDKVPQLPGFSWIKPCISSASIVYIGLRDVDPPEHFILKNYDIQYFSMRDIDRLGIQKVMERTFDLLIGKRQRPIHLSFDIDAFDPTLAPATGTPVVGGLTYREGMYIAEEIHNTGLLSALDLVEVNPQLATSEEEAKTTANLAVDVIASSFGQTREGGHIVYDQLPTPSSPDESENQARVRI
Kind of assay: in vitro enzyme assay to detect the production of urea directly proportional to the activity of Arginase II. Further: in the data most compounds retested in dose-response had high values. It counts as functional. To be noted: 33.3 µM.

In assay [8] the target is T4, Proteasome subunit beta (Trypanosoma cruzi) (UniProt O96673).
T4 sequence (whole entry): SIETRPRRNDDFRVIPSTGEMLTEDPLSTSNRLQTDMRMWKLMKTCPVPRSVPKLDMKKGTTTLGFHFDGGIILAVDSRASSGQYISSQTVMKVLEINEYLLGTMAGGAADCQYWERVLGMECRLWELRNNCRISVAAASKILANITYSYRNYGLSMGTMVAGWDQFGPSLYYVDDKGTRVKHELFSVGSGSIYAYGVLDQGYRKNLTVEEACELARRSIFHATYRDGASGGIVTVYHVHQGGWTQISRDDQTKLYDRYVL
Kind of assay: Trypanosoma cruzi proteasome chymotrypsin-like activity (TcProtChymo) assay. Further: in the data most compounds retested in dose-response had high values. It counts as functional. To be noted: 9.37 µM.

Assay [9] is filed under the species Homo sapiens. Kind of assay: To identify inhibition of the IFN signalling (Jak-Stat) pathway via expression of an eGFP reporter gene under the control of an IFN-stimulated response element (ISRE) containing MxA promoter. It counts as functional. To be noted: 30 µM. In general terms: Reporter assays use an easily measured gene product as a stand-in for the process of interest.

Assay [10] concerns the target Shiga toxin 2 (Escherichia coli O157:H7) (UniProt P09385+P09386). Kind of assay: E. coli 0.157:H7 Shiga Toxin SOP - stx2 screening assay. It counts as functional. To be noted: 30 µM.
In assay [11] the target is T5, Tyrosyl-tRNA synthetase, putative (Trypanosoma cruzi (strain CL Brener)) (UniProt Q4DSP6).
T5 sequence (whole entry): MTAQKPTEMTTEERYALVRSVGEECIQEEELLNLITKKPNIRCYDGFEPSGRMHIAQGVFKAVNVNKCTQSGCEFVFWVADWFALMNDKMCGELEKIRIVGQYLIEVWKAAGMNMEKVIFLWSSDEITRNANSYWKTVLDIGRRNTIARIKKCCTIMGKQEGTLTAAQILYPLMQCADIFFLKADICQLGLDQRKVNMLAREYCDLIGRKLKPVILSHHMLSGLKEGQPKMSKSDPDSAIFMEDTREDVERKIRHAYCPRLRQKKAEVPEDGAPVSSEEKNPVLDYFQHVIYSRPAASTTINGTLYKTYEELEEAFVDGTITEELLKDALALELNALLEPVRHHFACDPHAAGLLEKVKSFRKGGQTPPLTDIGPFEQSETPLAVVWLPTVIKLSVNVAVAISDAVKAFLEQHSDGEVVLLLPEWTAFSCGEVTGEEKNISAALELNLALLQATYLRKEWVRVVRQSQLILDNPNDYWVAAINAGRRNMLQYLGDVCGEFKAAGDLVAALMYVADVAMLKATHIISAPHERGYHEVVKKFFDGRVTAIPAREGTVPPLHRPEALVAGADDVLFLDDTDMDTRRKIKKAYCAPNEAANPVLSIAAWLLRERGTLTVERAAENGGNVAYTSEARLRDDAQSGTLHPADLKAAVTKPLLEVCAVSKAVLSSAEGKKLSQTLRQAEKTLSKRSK
Put plainly: Trypanosoma cruzi tyrosyl tRNA synthetase (TcYRS) _High Tyrosine SOP. Further: in the data most compounds retested in dose-response had high values. To be noted: 30 µM. It counts as functional.

For assay [12], the target named is T5, Tyrosyl-tRNA synthetase, putative (Trypanosoma cruzi (strain CL Brener)). Put plainly: Trypanosoma cruzi tyrosyl tRNA synthetase (TcYRS) SOP. It counts as functional. To be noted: 30 µM.
In assay [13] the target is Chromo domain-containing protein 1 (Saccharomyces cerevisiae (strain ATCC 204508 / S288c) (Baker's yeast)) (UniProt P32657). Kind of assay: ScCHD-1 Enzyme Inhibition Assay. Further: in the data most compounds retested in dose-response had high values. It counts as functional. To be noted: 30 µM.
Chain of Chromo domain-containing protein 1 (Saccharomyces cerevisiae (strain ATCC 204508 / S288c) (Baker's yeast)) (P32657 whole entry, the tested form may be a part): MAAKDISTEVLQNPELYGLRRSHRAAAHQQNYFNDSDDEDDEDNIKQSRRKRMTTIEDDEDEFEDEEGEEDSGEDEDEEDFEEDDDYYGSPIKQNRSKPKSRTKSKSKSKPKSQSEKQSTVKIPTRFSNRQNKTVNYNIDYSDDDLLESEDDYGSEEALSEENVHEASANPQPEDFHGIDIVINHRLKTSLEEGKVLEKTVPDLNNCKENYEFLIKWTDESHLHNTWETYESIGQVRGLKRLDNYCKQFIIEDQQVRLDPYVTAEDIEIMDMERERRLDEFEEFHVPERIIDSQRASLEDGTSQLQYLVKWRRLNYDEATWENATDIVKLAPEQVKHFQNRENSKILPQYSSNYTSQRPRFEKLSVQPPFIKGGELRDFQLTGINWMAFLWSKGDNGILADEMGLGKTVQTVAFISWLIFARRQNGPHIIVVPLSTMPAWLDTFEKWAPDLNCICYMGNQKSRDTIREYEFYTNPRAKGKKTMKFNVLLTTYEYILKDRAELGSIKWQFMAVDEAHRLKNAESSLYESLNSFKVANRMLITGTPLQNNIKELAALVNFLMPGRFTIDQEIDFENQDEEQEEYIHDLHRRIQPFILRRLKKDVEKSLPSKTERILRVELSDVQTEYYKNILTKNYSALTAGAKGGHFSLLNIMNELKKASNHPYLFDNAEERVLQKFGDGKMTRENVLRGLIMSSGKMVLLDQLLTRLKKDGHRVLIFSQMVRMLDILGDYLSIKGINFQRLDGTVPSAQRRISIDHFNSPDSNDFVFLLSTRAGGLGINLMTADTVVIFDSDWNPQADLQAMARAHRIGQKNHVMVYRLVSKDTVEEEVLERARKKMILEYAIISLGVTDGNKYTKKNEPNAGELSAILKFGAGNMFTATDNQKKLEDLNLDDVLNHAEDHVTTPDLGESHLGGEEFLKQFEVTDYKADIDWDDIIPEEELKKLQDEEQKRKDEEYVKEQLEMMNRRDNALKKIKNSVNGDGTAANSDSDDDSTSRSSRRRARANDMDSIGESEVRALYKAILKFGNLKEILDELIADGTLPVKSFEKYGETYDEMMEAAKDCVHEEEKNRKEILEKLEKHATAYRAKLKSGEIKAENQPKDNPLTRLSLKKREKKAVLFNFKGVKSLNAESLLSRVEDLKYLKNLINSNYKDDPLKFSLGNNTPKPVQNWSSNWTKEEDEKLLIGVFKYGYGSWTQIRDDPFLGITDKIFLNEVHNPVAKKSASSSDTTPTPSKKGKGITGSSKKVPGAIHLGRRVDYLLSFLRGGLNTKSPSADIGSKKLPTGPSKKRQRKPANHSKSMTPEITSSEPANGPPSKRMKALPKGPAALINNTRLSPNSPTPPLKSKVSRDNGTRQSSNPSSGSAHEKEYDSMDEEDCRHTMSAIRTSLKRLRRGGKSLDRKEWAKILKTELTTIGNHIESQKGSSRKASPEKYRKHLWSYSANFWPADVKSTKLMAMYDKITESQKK

For `CC(C)CN1CCC2(C1)CN(c1ncccn1)C2`, the Percent Effect in assay [1] is -1.21%; in assay [2], 13.3%; in [3], 3.02%; in assay [4], 6.7%; in assay [5], -5.1%; in assay [6] it was -3.15%. Also, the Percent Effect in [7] was -3.03%; in assay [8] it was 10.3%; in assay [9], 5.15%; in [10] it was -15.1%; in assay [11] it was 5.32%; in assay [12] it was 11.5%. For the same compound, the Percent Effect in assay [13] is -4.75%.
In the case of `Cc1cc(CN2CC[C@H]3C[C@H](C)O[C@@H]3C2)no1`, the Percent Effect was -1.91% in assay [1]; 18.9% in assay [2]; -4.38% in assay [3]; -0.664% in assay [4]; -1.18% in [5]; 3.23% in [6]. For the same compound, the Percent Effect in assay [7] was 5.41%; in assay [8] it was 9.96%; in [9] it was 17.4%; in assay [10] it was -1.03%; in [11], 7.57%; in [12], 17.9%. Moreover, the Percent Effect in assay [13] stood at 1.93%.
With `COCCN1C[C@@H]2[C@@H](OC)CCN(Cc3cccc(C)n3)[C@@H]2C1`, the Percent Effect was -1.97% in [1]; 11% in assay [2]; -0.137% in [3]; -7.2% in [4]; 9.07% in [5]; 6.75% in assay [6]. Further, the Percent Effect was -2% in assay [7]; 12.1% in [8]; -7.05% in [9]; -22.1% in [10]; 7.29% in assay [11]; 13.6% in [12]. Moreover, the Percent Effect in assay [13] was -5.26%.
Consider `O=C1OCCC1N1CCN(C(=O)Cc2c[nH]c3ccccc23)CC1` (stereo not given), for which the Percent Effect is -0.412% in [1]; 18.9% in assay [2]; 6.13% in [3]; -14.5% in [4]; -1.41% in assay [5]; 3.49% in [6]. For the same compound, the Percent Effect in assay [7] is -9.62%; in assay [8] it was 15.7%; in assay [9], 9.19%; in [10] it was 15.5%; in assay [11] it was 12.3%; in assay [12], 23.5%. In addition, in assay [13], the Percent Effect was -11.1%.
For the compound `c1cncc(CO[C@H]2CC[C@H]3[C@@H]2OCCN3C2CCOCC2)c1`, the Percent Effect in [1] was 1.26%; in assay [2], 2.74%; in assay [3], 0.0456%; in assay [4] it was -4.02%; in assay [5] it was 5.81%; in assay [6] it was 7.14%. Moreover, the Percent Effect was -0.399% in [7]; 4.37% in assay [8]; -1.77% in assay [9]; -20.6% in [10]; 3.12% in assay [11]; 8.64% in assay [12]. Further, the Percent Effect in assay [13] was determined as 1.15%.
